Out of some 5,600 compounds screened, about 390 (7%) showed an effect of 50% or more. For the sample, strong results were picked, then their nearest neighbours and some compounds at random. Starred links: 1 amine or outer side, 2 acyl side, 3 side chain; linkers in the order of their positions; H or OH if unused. Positions of bridges follow the written chain, without caps; N, C: chain ends. Non-standard residues stand in square brackets, D forms with d. Residues, ends and D or L forms follow the SMILES beside them. Chains are numbered I, II in the order given. Actinocin(9to1) = Cc1c2oc3c(C)ccc(C(=O)[*:1])c3nc-2c(C(=O)[*:2])c(N)c1=O; NMeV = CN[C@H](C(=O)O)C(C)C; Sar = CNCC(=O)O
Experiments:
[1] = molecular target: T1, Protein deacetylase HDAC6 (Homo sapiens) (UniProt Q9UBN7); settings: at 10 µM
T1 sequence (whole entry): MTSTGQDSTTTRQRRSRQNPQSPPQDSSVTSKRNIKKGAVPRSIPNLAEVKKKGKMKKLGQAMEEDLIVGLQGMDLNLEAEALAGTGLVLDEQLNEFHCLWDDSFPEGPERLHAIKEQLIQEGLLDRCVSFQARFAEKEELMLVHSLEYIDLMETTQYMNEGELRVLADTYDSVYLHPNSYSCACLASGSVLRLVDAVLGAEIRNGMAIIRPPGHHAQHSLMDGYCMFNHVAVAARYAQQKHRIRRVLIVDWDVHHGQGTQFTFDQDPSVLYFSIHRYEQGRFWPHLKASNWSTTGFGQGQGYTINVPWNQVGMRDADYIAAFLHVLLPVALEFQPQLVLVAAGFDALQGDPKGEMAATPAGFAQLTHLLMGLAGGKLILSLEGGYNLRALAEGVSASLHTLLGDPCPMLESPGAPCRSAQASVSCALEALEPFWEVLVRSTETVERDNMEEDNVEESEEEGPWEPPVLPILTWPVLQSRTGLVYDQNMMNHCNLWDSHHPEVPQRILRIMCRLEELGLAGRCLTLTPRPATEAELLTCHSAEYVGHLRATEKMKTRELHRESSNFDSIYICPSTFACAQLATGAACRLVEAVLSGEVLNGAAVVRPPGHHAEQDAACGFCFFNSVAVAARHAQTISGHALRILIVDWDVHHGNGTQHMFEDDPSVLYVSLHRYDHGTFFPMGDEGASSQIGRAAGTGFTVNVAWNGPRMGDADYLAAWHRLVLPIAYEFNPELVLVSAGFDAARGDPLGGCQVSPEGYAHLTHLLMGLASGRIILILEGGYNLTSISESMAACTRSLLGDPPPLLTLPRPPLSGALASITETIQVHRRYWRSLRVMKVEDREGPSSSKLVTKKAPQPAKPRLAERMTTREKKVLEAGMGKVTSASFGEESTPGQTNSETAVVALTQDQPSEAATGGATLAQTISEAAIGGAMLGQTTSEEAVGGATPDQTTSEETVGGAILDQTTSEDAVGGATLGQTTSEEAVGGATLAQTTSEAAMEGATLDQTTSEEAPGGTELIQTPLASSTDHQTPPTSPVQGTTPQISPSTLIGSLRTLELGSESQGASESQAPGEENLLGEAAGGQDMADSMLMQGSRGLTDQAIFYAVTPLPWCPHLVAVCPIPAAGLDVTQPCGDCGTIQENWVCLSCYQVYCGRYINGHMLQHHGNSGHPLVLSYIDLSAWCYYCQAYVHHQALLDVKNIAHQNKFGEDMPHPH

[2] = molecular target: Protein deacetylase HDAC6 (Homo sapiens) (UniProt Q9UBN7); settings: at 10 µM; remark: listed apart in the source

Molecule	inhibition [1] [%]	inhibition [2] [%]
NC(C(=O)O)c1ccc(C(=O)O)c(C(=O)O)c1 (racemic)	1.97	
Cc1ccc(S(N)(=O)=O)cc1	-0.54	
Cc1ccc(-c2ncc[nH]2)cc1NC(=O)c1ccc(OCc2ccccn2)cc1	21.3	
CCCCCCNC(=O)n1cc(F)c(=O)[nH]c1=O	5.48	
CC(C(=O)O)c1ccc(N2Cc3ccccc3C2=O)cc1 (stereo not given)	94.7	
Cc1c(F)cc(C(=O)NC2CC2)cc1-c1ccc(C(=O)NCC(C)(C)C)cn1	-6.14	
CCOc1ccc(-n2c(C(C)N(Cc3cccnc3)C(=O)Cc3ccc(OC(F)(F)F)cc3)nc3ncccc3c2=O)cc1 (racemic)	6.86	
Oc1ccc(C(O)CNCCCCCCNCC(O)c2ccc(O)c(O)c2)cc1O (stereo not given)	-3.51	
COC(=O)c1cnn(-c2ccc(F)cc2F)c1/C=N/NC(=S)NC(C)(C)C	0.12	
COc1ccc(Nc2ncnc3ccc(OC)cc23)cc1	27.1	
CC(C)C[C@@H](C(=O)N[C@H](C(=O)OC1CCCC1)c1ccccc1)[C@H](O)C(=O)NO	-7.78	
CCn1c(-c2nonc2N)nc2cnc(Oc3cccc(NC(=O)c4ccc(OCCN5CCOCC5)cc4)c3)cc21	7.09	
c1ccc2[nH]c(-c3cscn3)nc2c1	97.3	
O=C(N[C@@H]1CC[C@@H](c2cccc(F)c2F)CN(CC(F)(F)F)C1=O)N1CCC(n2c(=O)[nH]c3ncccc32)CC1	21.5	
Chlorophyllin (sodium copper salt), CHEMBL5308389		19.3
C=CC(=O)c1ccc2ccccc2c1	20.7	
CN1CCN(CC/C=C2/c3ccccc3Sc3ccc(S(=O)(=O)N(C)C)cc32)CC1	30.4	
O=C(NCc1ccccn1)Nc1nnc(-c2ccco2)o1	1.12	
COc1ccc2[nH]c(SCc3ncc(C)c(OC)c3C)nc2c1	62.8	
CCCCCC(O)c1cccc(OCc2ccc3ccccc3n2)c1 (stereo not given)	70.6	
CC[S+]([O-])c1nc(-c2cccc(OCc3ccccc3)c2)cc(C(F)(F)F)n1 (stereo not given)	21.6	
CC1(C)CC(Oc2ccc(-c3ccc(-c4cn[nH]c4)cc3O)nn2)CC(C)(C)N1	8.09	
CCNC(=O)/C=C/c1cccc(Br)c1	54.9	
O=C(O)C[C@H](O)C[C@H](O)CCc1c(C2CC2)nc2ccccc2c1-c1ccc(F)cc1	26	

Molecule	inhibition [1] [%]	inhibition [2] [%]
O=C(O)C1=CCNCC1	5.63	
Nc1nc(N)nc(-c2cc(Cl)ccc2Cl)n1	17.2	
COC1=C(OC)C(=O)C(C/C=C(\C)CC/C=C(\C)CC/C=C(\C)CC/C=C(\C)CC/C=C(\C)CC/C=C(\C)CC/C=C(\C)CC/C=C(\C)CC/C=C(\C)CCC=C(C)C)=C(C)C1=O	4.15	
Cc1c2oc3c(C)ccc(C(=O)N[C@@H]4C(=O)N[C@@H](C(C)C)C(=O)N5CCC[C@H]5C(=O)N(C)CC(=O)N(C)[C@@H](C(C)C)C(=O)O[C@@H]4C)c3nc-2c(C(=O)N[C@@H]2C(=O)N[C@@H](C(C)C)C(=O)N3CCC[C@H]3C(=O)N(C)CC(=O)N(C)[C@@H](C(C)C)C(=O)O[C@@H]2C)c(N)c1=O (I: TVP[Sar][NMeV] / II: TVP[Sar][NMeV]; ester I:1-I:C, II:1-II:C; linker I:N-II:N via Actinocin(9to1))	21	
OCc1ccc(-c2ccc(-c3ccc(CO)s3)o2)s1	102	
CSc1ccc2c(c1)N(CCC1CCCCN1C)c1ccccc1S2 (stereo not given)	21.9	
COc1cc2c(=O)c(-c3ccc(O)cc3)coc2cc1O	98.7	
Oc1cc(O)cc(/C=C/c2ccc(O)c(O)c2)c1	85.2	
O=C1Cc2cc(CCN3CCN(c4nsc5ccccc45)CC3)c(Cl)cc2N1	11.8	
Cc1ccc(Sc2ccccc2N2CCNCC2)c(C)c1	-7.14	
COc1cc(OC)cc(C(=O)NNC(=O)Nc2cccc3ccccc23)c1	9.39	
CC(=O)Nc1ccc(NC(=S)NC(=O)c2ccc(C(C)(C)C)cc2)cc1	-1.57	
Cn1nc(-c2ccc(C(F)(F)F)cc2)nc2c(=O)n(C)c(=O)nc1-2	12.3	
Nc1ccc(/N=N/c2ccccc2)c(N)n1	102	
c1coc(-c2nnc3sc(C4CCCCC4)nn23)c1	-6.78	
O=C1NC(=O)C(c2ccccc2[N+](=O)[O-])=C1Nc1ccc(O)c(Cl)c1	3.99	
CC(=O)c1ccc2c(c1)N(CCCN1CCC(CCO)CC1)c1ccccc1S2	76.9	
Cn1ccc2cc3c(cc21)CCN3C(=O)Nc1cccnc1	100	
FLUPENTIXOL, CHEMBL6066864		88.9
CC1(C)CCC(C)(C)c2cc(C3(c4ccc(C(=O)O)cc4)OCCO3)ccc21	-3.33	
O=c1c2c(c1=O)N(CCP(=O)(O)O)CCCN2	12.1	
NC(=O)c1cnc2[nH]ccc2c1N[C@H]1C2CC3CC1C[C@](O)(C3)C2	15.9	
CCCCc1nc(Cl)c(C(=O)O)n1Cc1ccc(-c2ccccc2-c2nn[nH]n2)cc1	6.5	
Oc1ccc2ccccc2c1Cc1c(O)ccc2ccccc12	25.7	

Molecule	inhibition [1] [%]	inhibition [2] [%]
CCCCCCOc1ccccc1C(N)=O	93.3	
CHLOROPHYLLIDECOPPER COMPLEX SODIUM SALT, CHEMBL5308389		8.12
CCCC1(CCC)CCC2(CCN(CCCN(CC)CC)C2)CC1	-1.4	
Nc1nc2cc(-c3ccc4ncc(C(=O)N5CCOCC5)n4c3)ccc2o1	17.8	
BISMUTH SUBSALICYLATE, CHEMBL1120		12.2
Cc1cc(OI)c(C(C)C)cc1-c1cc(C(C)C)c(OI)cc1C	7.55	
O=C(/C=C/c1ccc(O)c(O)c1)OCCc1ccccc1	80.7	
COc1cc(C=O)c([N+](=O)[O-])cc1OC	11.8	
N[C@@]1(C(=O)O)CC[C@H]2[C@H](C(=O)O)[C@H]21	5.51	
C[n+]1ccccc1C=NO	0.38	
O=C(O)c1ccccc1Nc1cccc(OCc2ccc3ccccc3n2)c1	14.8	
BLEOMYCIN SULFATE, CHEMBL6067493		23.1
Nc1ccn([C@@H]2O[C@H](CO)[C@@H](O)C2(F)F)c(=O)n1	-4.87	
CN[C@@H]1[C@H](OC2[C@H](O[C@H]3[C@H](O)[C@@H](O)[C@H](N=C(N)N)[C@@H](O)[C@@H]3N=C(N)N)O[C@@H](C)[C@]2(O)C=O)O[C@@H](CO)[C@H](O)[C@H]1O (stereo not given in full)	17.6	
O=C(Nc1ccc(N2CCC(C(=O)N3CCOCC3)CC2)cc1)c1cnc(Oc2ccccc2)nc1	3.27	
C/C=C(/C(=C/C)c1ccc(O)cc1)c1ccc(O)cc1	0.77	
C[C@H]1CC[C@@]2(OC1)O[C@H]1C[C@H]3[C@@H]4CC[C@@H]5C[C@@H](O)CC[C@]5(C)[C@H]4CC[C@]3(C)[C@H]1[C@@H]2C	5.04	
Nc1ccc2cc3ccc(N)cc3nc2c1	6.02	
CSc1ccc(C(=O)/C=C/c2cc(C)c(OC(C)(C)C(=O)O)c(C)c2)cc1	-7.51	
C=CCOc1ccc(CC(=O)O)cc1Cl	9.47	
CC(=O)O[C@H]1CC[C@@]2(C)C(=CC[C@@H]3[C@@H]2CC[C@]2(C)C(c4cccnc4)=CC[C@@H]32)C1	15.8	
c1ccc2c(Oc3nc(Nc4ccc(N5CCOCC5)cc4)c4ncn(C5CCCCC5)c4n3)cccc2c1	2.11	
C[C@@H]1CCCN1CCc1cc2cc(-c3ccc(C#N)cc3)ccc2o1	25.1	
c1ccc(Cn2c(-c3ccc(OC[C@H](C4CCNCC4)n4c(-c5ccccc5)nc5ccccc54)cc3)nc3ccccc32)cc1	5.68	

Molecule	inhibition [1] [%]	inhibition [2] [%]
COc1cc2c(cc1C(F)(F)F)N(C(=O)Nc1cc(F)cc(-c3cccnc3)c1)CC2	-6.46	
CCCCN1CC(O)C(O)C(O)C1CO (stereo not given)	-6.7	
O=c1c(O)c(-c2ccc(O)c(O)c2)oc2cc(O)ccc12	97.4	
Cc1csc(-c2nnc(Nc3ccc(Oc4ncccc4-c4ccnc(N)n4)cc3)c3ccccc23)c1	72.1	
CC(C)(C)NC(=O)[C@@H]1CN(Cc2cccnc2)CCN1C[C@@H](O)C[C@@H](Cc1ccccc1)C(=O)N[C@H]1c2ccccc2C[C@H]1O	1.38	
CC/C(=C(\c1ccc(O)cc1)c1ccc(OCCNC)cc1)c1ccccc1	-4.99	
Cn1cc(-c2cnc3ccc4ccc(CS(=O)(=O)NCc5ccccn5)cc4c(=O)c3c2)cn1	-2.81	
COc1cccc(OC)c1-c1cc(C(=O)N[C@@H](CC(C)C)C(=O)O)nn1-c1ccnc2cc(Cl)ccc12	6.09	
O=C(O)c1cc2occc2[nH]1	21.7	
Cc1cc(O)c2c(=O)c3c(O)cc(O)c4c5c(O)cc(O)c6c(=O)c7c(O)cc(C)c8c1c2c(c34)c(c78)c65	85	
Cc1ccc(NC(=O)c2ccc(CN3CCN(C)CC3)cc2)cc1Nc1nc(-c2cccnc2)cs1	89.4	
O=C(O)C1(c2ccc(-c3ccc(Cl)c(Cl)c3)c(F)c2)CC1	33.4	
O=C1c2c(O)cccc2Cc2cccc(O)c21	3.84	
OCc1c[nH]c2ccccc12	2.93	
Clc1cccc2c1CN(C1=NCCN1)C2	-3.56	
COC(=O)c1csc(C(=O)c2c[nH]c3ccccc23)n1	47.6	
O=c1[nH]c2ccccc2n1CCCN1CCN(C(c2ccccc2)c2ccccc2)CC1	-9.27	
CS(=O)(=O)Nc1ccc([N+](=O)[O-])cc1Oc1ccccc1	1.72	
CSc1cc2c(cc1C(F)(F)F)N(C(=O)Nc1cccnc1)CC2	19.3	
CC(C)=CCC[C@](C)(O)[C@H]1CC[C@]2(C)[C@@H]1[C@H](O)C[C@@H]1[C@@]3(C)CC[C@H](O[C@@H]4O[C@H](CO)[C@@H](O)[C@H](O)[C@H]4O[C@@H]4O[C@H](CO)[C@@H](O)[C@H](O)[C@H]4O)C(C)(C)[C@@H]3CC[C@]12C	11.5	
Cc1cc(C)c2nc(-c3ccccn3)cc(C(=O)Nc3ccc(S(=O)(=O)Nc4onc(C)c4C)cc3)c2c1	-6.66	
CYANOCOBALAMIN, CHEMBL2110563		-2.71
O=C1c2c(O)cc(O)cc2O[C@H](c2cc(O)c(O)c(O)c2)[C@H]1O	-0.55	

— ChEMBL document CHEMBL4808148, “HDAC6 screening dataset using tau-based substrate in an enzymatic assay yields selective inhibitors and activators” (2021)
